L3MBTL1 block: qHTS Assay for the Inhibitors of L3MBTL1 | Lethal(3)malignant brain tumor-like protein 1 (Homo sapiens), Q9Y468 | AlphaScreen L3MBTL1–H3K9me1 peptide binding | Potency, µM (top dose mostly 57.1 µM), actives largely listed as inhibitors | 230,000 compounds, 0.66% hits | AID 485360, 2010; note: nearly all actives have a fitted effect of over 60% in size
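First, the protein-peptide complex forms for 30 min at room temperature (L3MBTL1 50 nM, biotinylated H3K9me1 peptide 75 nM). Next, compounds are pin-transferred and incubated 30 min. Finally, AlphaScreen beads are added and read after 30 min.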
HP1b binding inh: HTS for Inhibitors of HP1-beta Chromodomain Interactions with Methylated Histone Tails; 390,000 compounds, 0.56% hits; AlphaScreen HP1-beta / biotin-H3K9me3 peptide binding; Potency, µM (doses to about 114 µM), usual class: inhibitors; note: nearly all actives have a fitted effect of over 70% in size
Target sequence (P83916 whole entry, looked up): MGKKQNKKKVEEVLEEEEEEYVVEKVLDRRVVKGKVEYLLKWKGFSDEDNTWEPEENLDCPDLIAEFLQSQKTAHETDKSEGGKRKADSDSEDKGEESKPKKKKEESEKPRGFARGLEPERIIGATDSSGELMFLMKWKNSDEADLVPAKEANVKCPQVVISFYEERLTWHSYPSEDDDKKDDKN
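AlphaScreen: HP1-beta (50 nM) preformed 30 min with biotin-H3(1-18)K9me3 peptide (50 nM) in PBS pH 7.4, 0.01% Tween-20. Compound added for 30 min at RT, then streptavidin donor/nickel chelate acceptor beads (10 ug/mL) for 30 min.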
G9a block: qHTS Assay for Inhibitors of Histone Lysine Methyltransferase G9a | 350,000 compounds, 8.8% hits | G9a H3K9 monomethylation, AlphaScreen, 2 h | Potency, µM (top dose mostly 102 µM), actives largely listed as inhibitors | Histone-lysine N-methyltransferase EHMT2 (Homo sapiens), Q96KQ7; note: nearly all actives have a fitted effect of over 75% in size
Target sequence (Q96KQ7 913-1193 limits assumed): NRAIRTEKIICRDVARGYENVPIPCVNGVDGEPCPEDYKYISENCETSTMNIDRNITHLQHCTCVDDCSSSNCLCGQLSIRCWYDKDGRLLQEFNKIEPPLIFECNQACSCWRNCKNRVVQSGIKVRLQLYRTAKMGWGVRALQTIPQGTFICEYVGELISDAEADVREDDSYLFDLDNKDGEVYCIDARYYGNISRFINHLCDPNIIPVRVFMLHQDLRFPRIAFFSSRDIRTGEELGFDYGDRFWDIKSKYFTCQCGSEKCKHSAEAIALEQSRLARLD
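AlphaScreen read-out: biotin-H3K9 peptide (500 nM) methylation by 20 nM enzyme with 20 uM SAM, 2 h at room temperature after 15 min compound preincubation; anti-monomethyl H3K9 antibody plus donor/acceptor beads, 10 min dark.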
Sfp PPTase inh: qHTS Assay for Inhibitors of Bacillus subtilis Sfp phosphopantetheinyl transferase (PPTase) | 4'-phosphopantetheinyl transferase ffp (Bacillus subtilis), Q9F4F7 | Biochemical Sfp PPTase activity, qHTS | Potency, µM, actives largely listed as inhibitors | 310,000 compounds, 3.5% hits | AID 1490, 2009;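 note: the enzyme is Sfp with the accession as filed and its product quenches rhodamine fluorescence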
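After 15 min at room temperature with compound, 15 nM Sfp received 5 uM rhodamine-CoA plus 12.5 uM BHQ-2-ybbR (50 mM Hepes pH 7.6, 10 mM MgCl2). Rate came from the fluorescence difference over 30 min, ex 525/em 598 nm.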
BAZ2B block: qHTS Assay for Inhibitors of BAZ2B; Bromodomain adjacent to zinc finger domain protein 2B (Homo sapiens), Q9UIF8; AlphaScreen BAZ2B-H3K14Ac peptide displacement; Potency, µM (top dose mostly 114 µM), actives largely listed as inhibitors; 360,000 compounds, 4.4% hits; AID 504333, 2011; note: nearly all actives have a fitted effect of over 60% in size
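Compounds, titrated to a top concentration of 110 uM, were incubated 30 min at room temperature with preformed BAZ2B/acetyl-K14 H3 peptide complex (50 nM each). Proximity signal was measured by AlphaScreen after 20 min with beads.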
JMJD2A Tudor: qHTS Assay for Inhibitors of JMJD2A-Tudor Domain; Lysine-specific demethylase 4A (Homo sapiens), O75164; AlphaScreen JMJD2A-Tudor / H3K4me3 peptide binding; Potency, µM (series often up to 114 µM), actives largely listed as inhibitors; 390,000 compounds, 4.4% hits; note: nearly all actives have a fitted effect of over 50% in size
A number is an active result; 0 = inactive; ? = inconclusive; - = no result given; [ ] = remark or other dose. Most compounds without a hit are left out; they make up all but 12% or so of the library. Calls come from the whole dose curve; as a rule, active = well fitted curve in the direction sought with a large enough effect; inconclusive = small, poorly fitted or top-dose-only effect, or another doubt; inactive = no such curve, though single readings can be large; an effect the other way counts as inactive or inconclusive.

SMILES	L3MBTL1 block	HP1b binding inh	G9a block	Sfp PPTase inh	BAZ2B block	JMJD2A Tudor
O=C(Nc1nnc(S(=O)(=O)N2CCCC2)s1)c1ccccc1F	0	0	?	0	0	?
CCN(CC)S(=O)(=O)c1cc(OC)ccc1N=Nc1ccc(O)c2ncccc12	-	?	8.91µM	0	20µM	12.6µM
Clc1ccc(OCCCN2CCc3ccccc3C2)c(Br)c1	0	0	0	0	0	0
O=[N+]([O-])c1ccc(COc2ccc(Br)cc2CN2CCOCC2)cc1	0	0	50µM	0	?	?
C(=N/Nc1nc(-c2ccccc2)cc(-c2ccccc2)n1)/c1cccnc1	0	0	0	0	0	0
CN1/C(=C/C=C(C#N)C#N)C(C)(C)c2ccccc21	0	0	-	0	0	0
O=C(COC(=O)Cc1ccsc1)Nc1cccc(F)c1	0	0	0[12.7 µM]	-	0	0
O=c1c2ccccc2sn1-c1ccc(S(=O)(=O)N2CCCCC2)cc1	-	?	-	-	-	8.91µM
CCOc1ccccc1NC(=O)CN1C(=O)C2(SCC(=O)N2c2ccc(C)cc2)c2ccccc21 (configuration not stated)	-	0	0	-	0	0
Nc1cccc2c1C(=O)c1ccc(Cl)cc1C2=O	-	?	-	-	-	14µM
O=C1c2cccc3cccc(c23)C(=O)N1c1ccc2ncccc2c1	0	0	25.1µM	?	?	79.4µM
O=C(NCCCNCCCNC(=O)c1ccc(/C=N/O)nc1)c1ccc(/C=N/O)nc1	-	0	-	14µM	1.4µM	5.6µM
O=C(NCc1ccc2[nH]c3c(c2c1)CCCC3)c1ccc(S(=O)(=O)N2CCCC2)cc1	0	0	45µM	0	0	0
Cc1cc(O)ccc1Nc1nc(-c2cccs2)cs1	0	0	44.7µM	0	?	?
O=C(O)C1(Cc2nc3ccccc3[nH]2)CCCC1	-	0	0	0	0	0
CC1Sc2ccc(S(=O)(=O)CCC(=O)NCc3ccccc3)cc2NC1=O (configuration not stated)	-	?	0	0	0	79µM
COC(=O)c1[nH]c(C)c(/C(O)=C2\C(=O)C(=O)N(CCN3CCOCC3)C2c2ccco2)c1C (configuration not stated)	0	0	50.1µM	0	0	0
O=C(NCCSc1c[nH]c2ccccc12)c1ccco1	?	0	70.8µM	0	0	0
COc1ccc(C(=O)C2CCCN(C(=O)c3noc4c3CCCC4)C2)cc1F (configuration not stated)	0	0	0	0	0	0
Oc1cccc(C2c3[nH]c4ccccc4c3CCN2Cc2ccc3c(c2)CCO3)c1 (configuration not stated)	?	0	0	0	44.7µM	56.2µM
CCN(CC)c1cc2c(cc1F)c(=O)c(S(=O)(=O)c1ccc(OC)cc1)cn2Cc1ccccc1	-	0	0	-	0	0
Cc1ccc(Cn2c(CN3CCC(C(=O)NCC(C)c4ccccc4)CC3)cc3ccccc32)cc1 (configuration not stated)	-	0	0	-	0	0
CCOc1ccc(CNC(=O)Cn2c(=O)c3cccn3c3ccc(F)cc32)cc1OC	-	0	0	-	0	0
Cc1ccc2[nH]cc(/C=C/c3cc[n+](C)cc3)c2c1	-	0	45µM	0	0	0
COc1ccc(Cl)cc1NC(=S)NCc1ccc(S(N)(=O)=O)cc1	0	0	0	0	0	0
SMILES	L3MBTL1 block	HP1b binding inh	G9a block	Sfp PPTase inh	BAZ2B block	JMJD2A Tudor
CC1=C(/C=C/C(=C/C=C/C(C)=C/C(=O)O)c2ccc(C)cc2)C(C)(C)CCC1	-	-	22.4µM	?	-	-
COc1ccc(CC(=O)Nc2ncc([N+](=O)[O-])s2)cc1OC	0	28µM	11µM	25µM	0	?
CCC1CCCCN1C(=S)NC(=O)c1cc(S(=O)(=O)N2CCOCC2)ccc1C (configuration not stated)	0	0	44.7µM	0	0	0
Cc1ccc(NC(=O)c2c(NC(=O)c3ccco3)sc3c2CCC(C(C)(C)C)C3)c(C)c1 (configuration not stated)	-	0	0	-	0	0
N#C/C(=C\c1ccc(N2CCOCC2)o1)C(=O)NC1CCCCC1	0	0	-	45µM	0	0
C/C(=N\NC(=O)c1cc2ccccc2cc1O)c1ccccn1	-	0	-	0	10µM	18µM
Oc1ccc(/C=N/Nc2nn3cnnc3c3ccccc23)cc1	-	0	-	56.2µM	0	0
O=C(c1cc(C(F)(F)F)cc(C(F)(F)F)c1)N1CCC[C@@]2(CCN(c3ccccc3)C2)C1	-	-	0[12.7 µM]	0	-	-
CCn1c(SCC(=O)NCCOC)nc2sc(C)c(C)c2c1=O	-	-	0[12.7 µM]	45µM	0	-
Cc1[nH]n(-c2ccccc2)c(=O)c1N=O	0	0	0[12.7 µM]	0	0	0
Cc1ccc(C(C)C)cc1S(=O)(=O)NCc1ccccn1	0	0	0	0	0	0
COc1cccc(/C=N/NC(=O)CCc2c(C)n[nH]c2C)c1O	0	0	0	0	0	0
CCCOC(=O)c1ccc(NC(=O)Cc2csc(C)n2)cc1	-	0	0	-	0	0
COc1ccc(OC)c(S(=O)(=O)Nc2ccc(O)c(Sc3ncn[nH]3)c2)c1	0	0	7.94µM	35.5µM	?	?
CCOC(=O)c1c(-c2ccc(OC)cc2)csc1NC(=O)CSc1nnc(C)c(=O)[nH]1	0	0	0	0	-	0
CC(C)c1ccc(Nc2sc(C(=O)c3ccccc3)c(N)c2S(=O)(=O)c2ccccc2)cc1	-	0	0	-	?	?
CCN(CC)c1ccc(/C=N/NC(=O)c2cccc(S(=O)(=O)N3CCOCC3)c2)c(O)c1	0	0	0	0	0	0
O=C(CS(=O)(=O)c1cccc2nsnc12)Nc1ccc(F)cc1	-	0	0	-	0	0
Cc1ccc(C(=O)N(Cc2ccco2)Cc2sccc2C)cc1	-	0	0	-	0	0
COc1cc2c(cc1OC)CN(C1CC(=O)N(c3c(C)cccc3C)C1=O)CC2 (configuration not stated)	-	0	79.4µM	0	0	0
Cc1ccc(-c2n[nH]c(=S)n2/N=C\c2ccco2)cc1	0	0	0.891µM	?	0	25.1µM
CC(=O)Nc1c(C)nn(-c2ccccc2)c1N1CCC(C(=O)NCc2ccccc2Cl)CC1	-	0	0	-	0	0
CCOC(=O)CSc1nc(-c2ccccc2)ns1	0	0	8.91µM	15.8µM	0	0
S=C(Nc1ccccc1)N1N=C(c2cccs2)CC1c1cccs1 (configuration not stated)	0	0	-	0	0	20µM
CC(C)(C)C1CCC(=NNC(=S)NCc2ccccc2)CC1 (configuration not stated)	0	0	8.9µM	0	?	?
Cc1nn(CC(=O)NCCc2ccco2)c(=O)c2nn(-c3ccccc3)c(C)c12	-	0	?	0	?	0
COc1cc(/C=C2/NC(=O)N(Cc3ccccc3F)C2=O)cc(OC)c1O	-	0	35µM	0	0	0
COC(=O)CCCC1=CC2=CC(=O)C(C)(OC(=O)c3cnc4ccccc4n3)C(=O)C2=CO1 (configuration not stated)	-	-	-	0	-	-

Bioassay records as filed in PubChem.
